High-throughput results as filed in PubChem BioAssay.
GRIN3A LBD mod = modulators (binders) of human NR3A ligand-binding domain; NR3A LBD differential scanning fluorimetry, Tm shift; 0% = protein alone, 100% = glycine-bound protein; Tm shift relative to glycine control, % at 25 µM; 340,000 compounds, 2.5% hits; AID 1259313;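 active means melting temperature shift of at least 10% of the positive control shift, at one fixed dose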
SKKanGAS inh = SKKanGAS growth inhibition; inhibition, % at 7.5 µM; 300,000 compounds, 1.3% hits; S. pyogenes SKKanGAS, kanamycin growth, BacTiter-Glo, 6 h;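 active means mean replicate score, as percent of positive control median, at least 50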;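 further: strain carries kanamycin resistance gene driven by streptokinase promoter and grows in 40 µg/ml kanamycin; loss of luminescence reflects streptokinase promoter inhibition or plain growth inhibition; 0% = median of DMSO wells and 100% = positive control at its reference dose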
Mdm2 MdmX PPI = inhibitors of human Mdm2/MdmX interaction | O15151+Q00987 | SaOS-2 split-luciferase Mdm2/MdmX complementation, luminescence | inhibition, % at 8 µM | 330,000 compounds, 3% hits;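 active means inhibition of at least 50% at 8 µM in the primary screen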
CSC inhib = blocks cancer stem cells; cancer stem cell-like cells viability, luminescence; inhibition, % at 7.5 µM; 300,000 compounds, 1.1% hits; AID 2717; in the data active means inhibition above about 75%; tested in HMLE shEcad cells
Beta cell apopt = beta cell apoptosis inhibition | INS-1E cytokine-induced death, ATP luminescence, 48 h; percent of positive-control rescue, neutral wells zero | protection from apoptosis, % (no concentration beside the values) | 300,000 compounds, 0.8% hits;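 active means Every replicate reaches about 75%, or at least half do and their mean reaches it too, limit read from the data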;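 further: 0% = cytokine-treated negative control wells and 100% = positive control rescue; higher means more ATP so stronger rescue from cytokine killing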
MPTP inh = permeability transition pore inhibition. isolated mouse mitochondria, Ca2+ swelling absorbance, 30 min. 360,000 compounds, 1.4% hits. inhibition, % at 10 µM;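 active means inhibition of 50% or more, scaled per plate between neutral and stimulator controls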;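 further: 0% = DMSO wells given calcium and 100% = 1 mM EGTA wells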
Mdm2-MdmX conf = human Mdm2/MdmX binding inhibition, confirmed; shares compounds with Mdm2 MdmX PPI; luminescent assay; inhibition, % at 8 µM; 10,000 compounds, 55% hits; in the data active means inhibition above about 40%
Full FLuc ctr = inhibits full-length luciferase, flagging false Mdm2/MdmX hits; shares compounds with Mdm2 MdmX PPI; SaOS-2 full-length luciferase counterscreen, luminescence; inhibition, % at 8 µM; 6,200 compounds, 77% hits;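 active means mean inhibition at 8 µM reaching about 37%, which flags the compound as non-specific, limit read from the data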;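 further: p53-null SaOS-2 cells with luciferase driven by a doxycycline-inducible promoter; compound on cells about two nights before reading with doxycycline added after day one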
Numbers without * were called inactive; ! = a repeat was not active. A selection: hits, their analogues and other compounds. The true share with any hit is near 6.9%.

Cc1ccccc1C(=O)NNC(=S)Nc1cccc(C(F)(F)F)c1 was read as GRIN3A LBD mod -8, SKKanGAS inh -3, Mdm2 MdmX PPI 16, CSC inhib 6, Beta cell apopt 15 and MPTP inh 24.
For COc1ccc(/C=C/CN2CCC(n3nccc3NC(=O)C3CCCC3)CC2)cc1 the results were GRIN3A LBD mod -1, SKKanGAS inh 1, Mdm2 MdmX PPI 27, CSC inhib -7, Beta cell apopt -1 and MPTP inh 0.
For NC(=NCCCCCCN=C(N)/N=C(\N)Nc1ccc(Cl)cc1)/N=C(\N)Nc1ccc(Cl)cc1 the results were GRIN3A LBD mod -18, SKKanGAS inh 103*, Mdm2 MdmX PPI 91*, CSC inhib 78*!, Beta cell apopt 120*, MPTP inh 19, Mdm2-MdmX conf 66* and Full FLuc ctr 57*.
`CC1CCCN(CCCNC(=O)c2nn(C)c3c2CS(=O)(=O)c2ccccc2-3)C1` (stereo not given) gave GRIN3A LBD mod 2, SKKanGAS inh -7, Mdm2 MdmX PPI 12, CSC inhib 0, Beta cell apopt -3 and MPTP inh 0.
CC1CCc2c(sc3nc(C(C)(C)C)nc(N4CCN(C(=O)CCl)CC4)c23)C1 (stereo not given) was read as GRIN3A LBD mod 4, SKKanGAS inh 70*, Mdm2 MdmX PPI 98*, CSC inhib 63, Beta cell apopt 98*, MPTP inh 0, Mdm2-MdmX conf 36 and Full FLuc ctr 35.
CC(C)[C@@]1(c2ccccc2)ON(c2ccccc2C(F)(F)F)C1=O was read as Mdm2 MdmX PPI 37, CSC inhib 26 and Beta cell apopt -3.
For COc1ccc(C2NC(=O)CCC2[N+](=O)[O-])c(OC)c1OC (stereo not given) the results were GRIN3A LBD mod 0, SKKanGAS inh 0, Mdm2 MdmX PPI 13, CSC inhib -15, Beta cell apopt -1 and MPTP inh 1.
O=C(CSc1n[nH]c(-c2ccccn2)n1)Nc1cccc(Cl)c1 was read as GRIN3A LBD mod 2, SKKanGAS inh -7, Mdm2 MdmX PPI 60*, CSC inhib 1, Beta cell apopt 0, MPTP inh -1, Mdm2-MdmX conf 53* and Full FLuc ctr 40*.
O=C(C/C=N\O)Nc1ccc(Oc2ccccc2)cc1 was read as GRIN3A LBD mod -2, SKKanGAS inh 6, Mdm2 MdmX PPI -1, CSC inhib -4, Beta cell apopt -6 and MPTP inh 0.
For O=C(N/N=C/c1cccs1)c1cccc(NC(=O)c2ccc(Cl)cc2)c1 the results were SKKanGAS inh 4, Mdm2 MdmX PPI 57*, CSC inhib inconclusive, Beta cell apopt 67 and Mdm2-MdmX conf 3.
`Cc1ccc(S(=O)(=O)N2CCN(C(=O)Cn3nc(C(=O)O)c4ccccc4c3=O)CC2)cc1` gave GRIN3A LBD mod 2, SKKanGAS inh 0, Mdm2 MdmX PPI 43, CSC inhib -6 and Beta cell apopt -4.
`Cc1cc(C(=O)COC(=O)c2ccccc2Br)c(C)n1CC1CCCO1` (stereo not given) gave GRIN3A LBD mod 2, SKKanGAS inh -3, Mdm2 MdmX PPI 91*, CSC inhib -17, Beta cell apopt 9, MPTP inh 1, Mdm2-MdmX conf 93* and Full FLuc ctr 39*.
For CCN(CC)CCNC(=O)c1ccccc1N the results were GRIN3A LBD mod 0, SKKanGAS inh -3, Mdm2 MdmX PPI 6, CSC inhib -2, Beta cell apopt -3 and MPTP inh -6.
O=C(c1ccccc1)c1ccc(OCCn2cnc3ccccc3c2=O)cc1 was read as GRIN3A LBD mod 0, SKKanGAS inh -7, Mdm2 MdmX PPI 21, CSC inhib 2, Beta cell apopt -2 and MPTP inh -2.
`COc1ccc2nc(N(CCN(C)C)C(=O)/C=C/c3cccs3)sc2c1` gave GRIN3A LBD mod 0, SKKanGAS inh 6, Mdm2 MdmX PPI 53*, CSC inhib 14, Beta cell apopt -4, MPTP inh 3, Mdm2-MdmX conf 39 and Full FLuc ctr 44*.
For COc1ccc(-c2n[nH]c(C)c2-c2cscn2)c(O)c1 the results were GRIN3A LBD mod 0, SKKanGAS inh 1, Mdm2 MdmX PPI 4, CSC inhib -6, Beta cell apopt -3 and MPTP inh 0.
For COc1cccc(C(=O)Nc2cccc(-c3nnc(-c4ccccc4)o3)c2)c1 the results were GRIN3A LBD mod 7, SKKanGAS inh inconclusive, Mdm2 MdmX PPI 42, CSC inhib 26, Beta cell apopt 3 and MPTP inh 12.
CCCOc1ccc(CCCN=C(N)N)cc1Cl was read as GRIN3A LBD mod 4, SKKanGAS inh 13, Mdm2 MdmX PPI 52*, CSC inhib 50, Beta cell apopt -5, MPTP inh 2 and Mdm2-MdmX conf 19.
For N#Cc1c(-c2ccccc2)c(-c2ccccc2)nn(CC(=O)NNC(=O)Nc2ccc(Cl)c(Cl)c2)c1=O the results were GRIN3A LBD mod 10, SKKanGAS inh 62*, Mdm2 MdmX PPI 63*, CSC inhib 105*, Beta cell apopt 7, MPTP inh 5, Mdm2-MdmX conf 47* and Full FLuc ctr 36.
For CN(C)c1ccc(CNCCC(Cc2ccccc2)c2ccco2)cc1 (stereo not given) the results were GRIN3A LBD mod -4, SKKanGAS inh -16, Mdm2 MdmX PPI 52*, CSC inhib 13, Beta cell apopt 30, MPTP inh 39 and Mdm2-MdmX conf 30.
`CN1C(=O)c2cccc3c(S(=O)(=O)Nc4ccccn4)ccc1c23` gave GRIN3A LBD mod 0, SKKanGAS inh 0, Mdm2 MdmX PPI 56*, CSC inhib 3, Beta cell apopt -6, MPTP inh -2, Mdm2-MdmX conf 41* and Full FLuc ctr 79*.
CCOc1ccc(-c2nnc3ccc(SCC(=O)N4CCCCC4)nn23)cc1 was read as GRIN3A LBD mod 3, SKKanGAS inh 3, Mdm2 MdmX PPI 10, CSC inhib -5, Beta cell apopt -5 and MPTP inh 0.
COc1cccc(NC(=O)Nc2ccc(CC(=O)O)cc2)c1 was read as GRIN3A LBD mod -2, SKKanGAS inh -1, Mdm2 MdmX PPI -32, Beta cell apopt 0 and MPTP inh 0.
